Data on one molecule can be found in ChEMBL document CHEMBL2218924, “A broad activity screen in support of a chemogenomic map for kinase signalling research and drug discovery” (Biochem J, 2013).

In assay [1] the target is T1, Ephrin type-A receptor 3 (Homo sapiens) (UniProt P29320).
T1 sequence (whole entry): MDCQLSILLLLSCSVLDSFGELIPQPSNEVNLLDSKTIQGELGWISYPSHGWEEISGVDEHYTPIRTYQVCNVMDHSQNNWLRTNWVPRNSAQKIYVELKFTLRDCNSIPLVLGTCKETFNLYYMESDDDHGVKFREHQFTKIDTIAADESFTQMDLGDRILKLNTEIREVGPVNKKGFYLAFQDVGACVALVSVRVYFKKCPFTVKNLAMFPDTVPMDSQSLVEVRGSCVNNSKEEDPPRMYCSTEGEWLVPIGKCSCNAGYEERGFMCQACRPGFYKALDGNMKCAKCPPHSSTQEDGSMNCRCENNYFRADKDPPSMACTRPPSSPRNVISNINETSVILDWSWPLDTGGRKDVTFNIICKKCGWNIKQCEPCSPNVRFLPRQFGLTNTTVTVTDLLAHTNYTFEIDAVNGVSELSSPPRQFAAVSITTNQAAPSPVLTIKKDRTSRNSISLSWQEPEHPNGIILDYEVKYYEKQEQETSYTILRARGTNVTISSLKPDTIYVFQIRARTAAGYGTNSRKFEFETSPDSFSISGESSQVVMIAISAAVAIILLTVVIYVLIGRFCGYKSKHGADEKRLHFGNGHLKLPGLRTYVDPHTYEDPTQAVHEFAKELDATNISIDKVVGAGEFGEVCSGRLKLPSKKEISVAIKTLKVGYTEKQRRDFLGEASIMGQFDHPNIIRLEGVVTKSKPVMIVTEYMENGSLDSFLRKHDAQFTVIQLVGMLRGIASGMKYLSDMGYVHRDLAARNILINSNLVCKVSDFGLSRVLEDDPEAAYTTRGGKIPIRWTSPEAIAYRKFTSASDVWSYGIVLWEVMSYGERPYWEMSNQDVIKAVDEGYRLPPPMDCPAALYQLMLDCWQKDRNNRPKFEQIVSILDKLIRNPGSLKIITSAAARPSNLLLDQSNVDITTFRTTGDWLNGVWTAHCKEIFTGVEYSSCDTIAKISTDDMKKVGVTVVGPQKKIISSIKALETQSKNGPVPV
Particulars: at 10 µM.

Assay [2] concerns the target Ephrin type-A receptor 4 (Homo sapiens) (UniProt P54764). Particulars: at 1 µM.
Assay [3] has the same target. The conditions noted are these: at 10 µM.
Assay [4] concerns the target Ephrin type-A receptor 5 (Homo sapiens) (UniProt P54756). The conditions noted are these: at 1 µM.
For assay [5] the target is unchanged. The conditions noted are these: at 10 µM.
In assay [6] the target is Ephrin type-A receptor 7 (Homo sapiens) (UniProt Q15375). The conditions noted are these: at 1 µM.
Chain of Ephrin type-A receptor 7 (Homo sapiens) (Q15375 28-998 limits assumed): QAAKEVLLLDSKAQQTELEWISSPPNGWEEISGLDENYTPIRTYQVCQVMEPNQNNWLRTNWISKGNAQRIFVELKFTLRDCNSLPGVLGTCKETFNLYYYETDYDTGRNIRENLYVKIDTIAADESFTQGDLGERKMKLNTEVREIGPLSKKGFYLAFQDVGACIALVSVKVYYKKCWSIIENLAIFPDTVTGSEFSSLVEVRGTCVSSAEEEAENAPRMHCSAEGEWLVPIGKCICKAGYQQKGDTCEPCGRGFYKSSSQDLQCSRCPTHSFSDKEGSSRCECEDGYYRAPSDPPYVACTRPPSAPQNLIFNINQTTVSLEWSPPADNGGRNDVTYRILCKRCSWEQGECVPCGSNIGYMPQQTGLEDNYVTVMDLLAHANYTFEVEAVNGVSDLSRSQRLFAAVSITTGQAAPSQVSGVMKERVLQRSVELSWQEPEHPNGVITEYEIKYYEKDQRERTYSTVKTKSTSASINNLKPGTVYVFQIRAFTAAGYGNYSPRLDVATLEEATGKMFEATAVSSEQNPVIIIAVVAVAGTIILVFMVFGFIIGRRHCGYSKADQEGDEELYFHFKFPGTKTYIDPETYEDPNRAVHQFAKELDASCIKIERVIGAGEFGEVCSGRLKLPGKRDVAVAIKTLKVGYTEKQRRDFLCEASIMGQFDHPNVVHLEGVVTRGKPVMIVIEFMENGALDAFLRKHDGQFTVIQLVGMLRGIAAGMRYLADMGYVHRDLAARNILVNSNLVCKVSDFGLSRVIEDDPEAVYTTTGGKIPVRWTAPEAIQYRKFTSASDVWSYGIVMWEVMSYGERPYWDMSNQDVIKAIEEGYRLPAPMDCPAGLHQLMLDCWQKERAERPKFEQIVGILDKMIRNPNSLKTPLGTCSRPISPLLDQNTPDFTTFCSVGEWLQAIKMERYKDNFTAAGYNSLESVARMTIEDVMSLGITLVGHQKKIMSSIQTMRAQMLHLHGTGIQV
The target is the same in assay [7]. Particulars: at 10 µM.
Assay [8] addresses T2, Ephrin type-A receptor 8 (Homo sapiens) (UniProt P29322).
T2 sequence (whole entry): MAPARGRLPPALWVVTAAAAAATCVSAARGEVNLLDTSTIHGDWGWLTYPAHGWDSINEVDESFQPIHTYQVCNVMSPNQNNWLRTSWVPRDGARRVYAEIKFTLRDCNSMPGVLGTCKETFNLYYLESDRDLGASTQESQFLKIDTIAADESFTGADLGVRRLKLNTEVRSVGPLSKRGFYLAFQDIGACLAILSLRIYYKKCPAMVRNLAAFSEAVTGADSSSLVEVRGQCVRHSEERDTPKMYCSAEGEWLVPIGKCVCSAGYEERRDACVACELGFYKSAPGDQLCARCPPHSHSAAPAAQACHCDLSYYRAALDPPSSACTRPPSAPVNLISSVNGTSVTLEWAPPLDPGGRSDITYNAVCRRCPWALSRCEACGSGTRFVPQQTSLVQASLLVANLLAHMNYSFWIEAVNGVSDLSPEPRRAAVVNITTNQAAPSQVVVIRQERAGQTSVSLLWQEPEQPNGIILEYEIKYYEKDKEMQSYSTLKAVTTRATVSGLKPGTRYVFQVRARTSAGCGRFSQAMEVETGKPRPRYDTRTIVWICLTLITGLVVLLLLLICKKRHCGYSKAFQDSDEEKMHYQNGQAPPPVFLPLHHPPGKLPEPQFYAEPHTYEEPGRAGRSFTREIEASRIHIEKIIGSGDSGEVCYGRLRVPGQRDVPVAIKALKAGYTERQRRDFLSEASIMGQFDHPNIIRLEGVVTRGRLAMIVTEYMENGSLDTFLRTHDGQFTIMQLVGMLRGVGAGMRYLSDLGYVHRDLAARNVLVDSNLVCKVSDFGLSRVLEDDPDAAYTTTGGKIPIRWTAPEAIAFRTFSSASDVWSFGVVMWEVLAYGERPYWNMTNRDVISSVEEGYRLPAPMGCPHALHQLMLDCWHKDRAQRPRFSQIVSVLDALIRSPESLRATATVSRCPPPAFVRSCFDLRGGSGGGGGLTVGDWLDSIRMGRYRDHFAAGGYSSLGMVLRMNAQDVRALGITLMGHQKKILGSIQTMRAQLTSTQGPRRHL
The conditions noted are these: at 1 µM.

The target in assay [9] is T2, Ephrin type-A receptor 8 (Homo sapiens). The conditions noted are these: at 10 µM.
Assay [10] addresses T3, Ephrin type-B receptor 1 (Homo sapiens) (UniProt P54762).
T3 sequence (whole entry): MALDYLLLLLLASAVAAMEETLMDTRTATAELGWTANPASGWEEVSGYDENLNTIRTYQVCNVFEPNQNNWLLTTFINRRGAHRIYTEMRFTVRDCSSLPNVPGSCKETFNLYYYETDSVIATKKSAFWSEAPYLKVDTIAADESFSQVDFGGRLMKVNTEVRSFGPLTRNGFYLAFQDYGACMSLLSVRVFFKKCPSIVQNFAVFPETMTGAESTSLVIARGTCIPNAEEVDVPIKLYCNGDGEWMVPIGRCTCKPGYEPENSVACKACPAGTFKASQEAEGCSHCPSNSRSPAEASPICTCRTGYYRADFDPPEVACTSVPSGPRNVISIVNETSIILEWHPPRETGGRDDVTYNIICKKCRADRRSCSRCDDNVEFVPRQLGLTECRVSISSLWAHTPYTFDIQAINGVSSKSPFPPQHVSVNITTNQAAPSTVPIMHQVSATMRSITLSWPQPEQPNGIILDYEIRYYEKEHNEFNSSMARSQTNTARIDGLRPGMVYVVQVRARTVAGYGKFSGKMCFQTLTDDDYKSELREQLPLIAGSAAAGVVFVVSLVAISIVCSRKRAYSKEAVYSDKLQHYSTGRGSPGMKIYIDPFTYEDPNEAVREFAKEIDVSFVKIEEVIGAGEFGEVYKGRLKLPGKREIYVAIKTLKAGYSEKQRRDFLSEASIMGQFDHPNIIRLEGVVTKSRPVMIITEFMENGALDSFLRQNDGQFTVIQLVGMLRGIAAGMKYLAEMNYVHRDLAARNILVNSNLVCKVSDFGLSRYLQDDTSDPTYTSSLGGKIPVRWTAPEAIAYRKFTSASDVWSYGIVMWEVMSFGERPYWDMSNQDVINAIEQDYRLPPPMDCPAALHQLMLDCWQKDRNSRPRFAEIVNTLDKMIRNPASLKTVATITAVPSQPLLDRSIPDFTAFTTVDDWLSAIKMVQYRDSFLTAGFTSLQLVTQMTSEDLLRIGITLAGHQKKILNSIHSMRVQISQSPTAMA
Particulars: at 1 µM.

Chain of Ephrin type-A receptor 5 (Homo sapiens) (P54756 whole entry): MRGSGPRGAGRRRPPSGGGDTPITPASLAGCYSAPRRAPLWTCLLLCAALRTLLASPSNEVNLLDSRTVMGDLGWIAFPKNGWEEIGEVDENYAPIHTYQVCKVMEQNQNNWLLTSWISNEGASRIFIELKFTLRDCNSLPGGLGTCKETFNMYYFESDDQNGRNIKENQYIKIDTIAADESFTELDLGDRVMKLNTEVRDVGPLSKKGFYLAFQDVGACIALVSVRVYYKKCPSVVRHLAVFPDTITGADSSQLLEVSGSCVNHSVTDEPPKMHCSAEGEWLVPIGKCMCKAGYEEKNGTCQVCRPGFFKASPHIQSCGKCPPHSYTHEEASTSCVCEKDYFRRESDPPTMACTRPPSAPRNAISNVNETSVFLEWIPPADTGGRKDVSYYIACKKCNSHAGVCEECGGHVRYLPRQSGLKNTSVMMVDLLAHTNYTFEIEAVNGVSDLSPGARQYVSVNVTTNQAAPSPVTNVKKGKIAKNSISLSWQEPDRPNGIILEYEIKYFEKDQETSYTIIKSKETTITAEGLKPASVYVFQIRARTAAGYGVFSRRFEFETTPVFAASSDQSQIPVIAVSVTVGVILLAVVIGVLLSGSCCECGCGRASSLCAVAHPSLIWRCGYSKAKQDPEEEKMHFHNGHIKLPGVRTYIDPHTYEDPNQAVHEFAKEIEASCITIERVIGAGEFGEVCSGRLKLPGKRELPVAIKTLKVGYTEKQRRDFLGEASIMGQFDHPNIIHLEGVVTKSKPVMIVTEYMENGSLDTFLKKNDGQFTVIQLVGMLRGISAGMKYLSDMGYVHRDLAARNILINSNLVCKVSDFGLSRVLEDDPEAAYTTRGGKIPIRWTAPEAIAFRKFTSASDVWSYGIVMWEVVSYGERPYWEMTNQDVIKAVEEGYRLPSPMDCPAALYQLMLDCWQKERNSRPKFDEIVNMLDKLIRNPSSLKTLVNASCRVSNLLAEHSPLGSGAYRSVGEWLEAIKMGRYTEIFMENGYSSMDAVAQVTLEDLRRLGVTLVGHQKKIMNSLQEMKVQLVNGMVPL
Chain of Ephrin type-A receptor 4 (Homo sapiens) (P54764 whole entry): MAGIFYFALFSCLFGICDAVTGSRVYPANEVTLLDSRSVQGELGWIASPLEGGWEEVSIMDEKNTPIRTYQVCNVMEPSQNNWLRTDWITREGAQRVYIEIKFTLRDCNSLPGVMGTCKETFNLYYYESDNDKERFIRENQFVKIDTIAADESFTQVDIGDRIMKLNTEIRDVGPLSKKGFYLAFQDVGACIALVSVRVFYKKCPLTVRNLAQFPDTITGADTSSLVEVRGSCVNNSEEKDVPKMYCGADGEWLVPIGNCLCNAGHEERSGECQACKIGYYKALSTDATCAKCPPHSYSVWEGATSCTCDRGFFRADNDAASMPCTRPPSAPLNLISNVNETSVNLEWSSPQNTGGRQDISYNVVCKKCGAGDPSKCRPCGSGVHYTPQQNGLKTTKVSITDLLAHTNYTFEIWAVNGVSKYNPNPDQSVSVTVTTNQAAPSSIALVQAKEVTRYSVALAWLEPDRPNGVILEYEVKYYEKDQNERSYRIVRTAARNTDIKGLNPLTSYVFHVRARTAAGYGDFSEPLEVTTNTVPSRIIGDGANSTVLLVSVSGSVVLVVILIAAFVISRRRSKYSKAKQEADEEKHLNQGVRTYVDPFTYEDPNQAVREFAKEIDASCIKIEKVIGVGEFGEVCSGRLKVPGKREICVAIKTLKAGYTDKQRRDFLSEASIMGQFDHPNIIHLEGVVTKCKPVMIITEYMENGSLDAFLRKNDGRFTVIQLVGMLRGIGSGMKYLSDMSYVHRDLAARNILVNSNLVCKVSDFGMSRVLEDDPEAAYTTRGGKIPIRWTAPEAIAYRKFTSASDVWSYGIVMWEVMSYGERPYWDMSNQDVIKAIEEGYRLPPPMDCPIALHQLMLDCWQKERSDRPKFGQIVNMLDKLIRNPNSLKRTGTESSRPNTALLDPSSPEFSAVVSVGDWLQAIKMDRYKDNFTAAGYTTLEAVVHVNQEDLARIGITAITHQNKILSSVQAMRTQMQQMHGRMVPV

The term residual activity denotes the signal under treatment as a percentage of the control signal. As to `COc1cccc(-c2cc(=O)c3ccccc3o2)c1N`, the residual activity turned out to be 108% in assay [1]; 109% in assay [2]; 108% in assay [3]; 118% in assay [4]; 96% in [5]; 98% in assay [6]. The residual activity was determined as 97% in [7], 105% in assay [8], 104% in [9] and 118% in assay [10].
